15-hLO-2 inh = qHTS Assay for Inhibitors of 15-hLO-2 (15-human lipoxygenase 2); Polyunsaturated fatty acid lipoxygenase ALOX15B (Homo sapiens), O15296; purified 15hLO-2, xylenol orange hydroperoxide absorbance; Potency, µM (highest dose often 57.1 µM), without a hit: at the top dose activity change, negative = inhibition, most hits filed as inhibitors; 110,000 tested, 0.56% active; further: potency means the concentration at half of the fitted maximal effect; nearly all actives have a fitted effect of over 60% in size
Target sequence (O15296 whole entry, looked up): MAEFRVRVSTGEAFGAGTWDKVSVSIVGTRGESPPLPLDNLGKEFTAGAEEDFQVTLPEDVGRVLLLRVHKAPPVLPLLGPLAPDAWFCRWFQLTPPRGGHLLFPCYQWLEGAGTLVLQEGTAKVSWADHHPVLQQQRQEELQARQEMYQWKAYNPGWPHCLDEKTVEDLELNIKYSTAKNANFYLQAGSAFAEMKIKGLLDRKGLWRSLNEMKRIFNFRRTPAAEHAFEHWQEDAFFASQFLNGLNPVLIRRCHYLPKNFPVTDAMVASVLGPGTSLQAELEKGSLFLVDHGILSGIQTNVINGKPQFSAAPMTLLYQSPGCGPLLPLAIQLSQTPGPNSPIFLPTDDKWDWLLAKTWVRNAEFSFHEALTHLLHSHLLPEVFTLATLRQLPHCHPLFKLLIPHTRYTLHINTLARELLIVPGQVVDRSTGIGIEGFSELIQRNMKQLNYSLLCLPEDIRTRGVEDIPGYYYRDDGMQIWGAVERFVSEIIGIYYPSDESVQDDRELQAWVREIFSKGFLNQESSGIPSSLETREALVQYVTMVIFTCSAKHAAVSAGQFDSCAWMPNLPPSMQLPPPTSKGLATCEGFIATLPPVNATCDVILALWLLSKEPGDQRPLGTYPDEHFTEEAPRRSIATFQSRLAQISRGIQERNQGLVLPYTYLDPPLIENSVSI
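Screening format was qHTS against 50 nM purified 15hLO-2 in Hepes pH 7.5 with detergent. Activity follows hydroperoxide formation from 45 uM arachidonic acid, measured as 573:405 nm absorbance ratio of the ferric-xylenol orange complex.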
12-hLO inh = qHTS Assay for Inhibitors of 12-hLO (12-human lipoxygenase); purified 12-hLO, xylenol orange hydroperoxide absorbance; Potency, µM (top dose mostly 57.1 µM), without a hit: top-dose activity change, negative = inhibition, hits mostly inhibitors; 150,000 tested, 0.12% active; further: potency means the concentration at half of the fitted maximal effect; nearly all actives have a fitted effect of over 55% in size
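Lipoxygenase turnover measured by absorbance at 573 and 405 nm after Fe-XO development. Human 12hLO 150 nM, arachidonate 40 uM, pH 7.0 Hepes buffer with detergent; 15 min compound preincubation, 30 min reaction.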
PNC assembly inh = High Content Assay for Compounds that inhibit the Assembly of the Perinucleolar Compartment; 140,000 tested, 3.1% active; activity change (PNC), negative = inhibition, % at 10 µM; PC3M PTB-GFP, PNC prevalence imaging, 16 h; hits give low values;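 active means readout at or below -70, meaning at least 70% loss of cells showing the perinucleolar compartment, a nuclear body marking cancer cells; inconclusive means readout between -30 and a set limit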;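 further: plate controls were DMSO wells for no effect and camptothecin positive control wells for full effect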
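Read-out is percentage of cells bearing a perinucleolar compartment, from automated 20x imaging of fixed, Hoechst-stained PC3M PTB-GFP cells. Cells were seeded 4 h, then exposed 16 h to compound (23 nl of library stock) in duplicate plates.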
* = called active by the depositor; ? = inconclusive; . = no result shown; [ ] = remark or other dose. Hits are enriched below; roughly 3.2% of the tested compounds scored in any of these assays. Unless noted, the call rests on the fitted dose curve; in most records, active means well fitted curve in the direction sought with a large enough effect; inconclusive means small, poorly fitted or top-dose-only effect, or another doubt; inactive means no such curve, though single readings can be large; an effect the other way counts as inactive or inconclusive. Unless noted, on the % scale 0 is the no-effect control and ±100 the full control effect.

SMILES	15-hLO-2 inh	12-hLO inh	PNC assembly inh
CC(C)C[C@@H](CC(=O)N[C@H](CC(=O)N[C@@H]1CCCC[C@H]1C(=O)N[C@H](CC(=O)N[C@@H](CCC(=O)O)CC(=O)O)Cc1ccccc1)C(C)C)NC(=O)[C@@H]1CCCC[C@H]1N	.	-4.7%	.
Clc1ccccc1C(Nc1cnccn1)Nc1cnccn1	-7.2%[11.4 µM]	-2.0%[11.4 µM]	.
O=C(c1cnccn1)N1CCC2(CCCN(Cc3ccncc3)C2)CC1	8.2%	2.0%	.
O=C(NCc1ccccc1C(F)(F)F)C12CN(Cc3ccccc3)CC1C(c1ccc([N+](=O)[O-])cc1)=NO2 (stereo unspecified)	6.5%	0.0%	-119.2*
Cc1ccc2[nH]c3c(c2c1)CCC3=O	10.4%	-1.3%	-9.8
CS(=O)(=O)N(Cc1ccccc1)c1ccc(C(=O)Nc2cccnc2)cc1	.	0.7%	-100.0*
S=C(NCCc1ccccc1)NCCc1ccccc1	.	-16.1%	14.1
CCOc1cccc(OCCn2cnc3ccccc3c2=O)c1	.	-1.6%	-90.7*
Cc1cccn2c(NC(=O)c3cccs3)c(-c3ccccc3)nc12	.	1.2%	23.9
Cc1cccc2sc(NC(=O)C3CCCN(S(=O)(=O)c4cccc5nonc45)C3)nc12 (stereo unspecified)	.	-0.4%	-100.0*
COc1ccc(Nc2oc(COc3ccc(OC)cc3)nc2C#N)cc1	.	-18.9%	?
Cc1cc(C)nc(/N=c2/ssnc2Cl)c1	-14.0%	-13.8%	-26.9
CCOc1ccc(-n2nnc3c(=O)n(C/C=C/c4ccccc4)cnc32)cc1	-2.0%	4.8%	-88.8*
N=c1n(CCN2CCCCC2)c2ccccc2n1CC(O)c1ccc(Cl)c(Cl)c1 (stereo unspecified)	56.2%	4.6%	-27.1
CC(OC(=O)CN(C)S(=O)(=O)c1ccc(Cl)cc1)C(=O)Nc1ccc(N2CCOCC2)cc1 (stereo unspecified)	4.6%	-2.6%	13.1
COc1ccc(NC(=O)CN2CCN(c3ccccc3Cl)CC2)cc1	.	9.4%	-100.0*
Cc1noc(C)c1C(=O)N1CCN(CCc2ccccc2)CC1	2.3%	-5.3%	-102.2*
Cc1ccc(C)c(-c2ccc(C(=O)O)o2)c1	-11.8%[0.0915 µM]	1.9%[0.00818 µM]	.
COc1ncc2nc(-c3ccc(F)cc3)c(=O)n(CCc3ccccc3)c2n1	-2.8%	.	.
C/C(CCC(=O)O)=N/Nc1ccc([N+](=O)[O-])cc1[N+](=O)[O-]	.	-27.1%	-86.9*
CCN(C1CCS(=O)(=O)C1)S(=O)(=O)c1cccs1 (stereo unspecified)	-7.6%	6.8%	-106.5*
CCN=C1SC(C(=O)Nc2ccccc2)CC(=O)N1CC (stereo unspecified)	-14.2%	-0.4%	-85.4*
CN(C)C(=O)N1CCCC(C(=O)NCc2ccccc2)C1 (stereo unspecified)	3.0%	3.2%	-90.9*
CC(C)(C)NC(=O)CCN(/N=C/c1ccc([N+](=O)[O-])o1)C1=NS(=O)(=O)c2ccccc21	.	1.8%	51.0
Cc1ccc(S(=O)(=O)Cc2ccc(C(=O)N3CCCC3)o2)cc1	6.4%	-1.0%	-86.6*
SMILES	15-hLO-2 inh	12-hLO inh	PNC assembly inh
CC(C)c1ccccc1NC(=O)c1ccc(CN(c2ccccc2)S(=O)(=O)c2ccccc2)cc1	.	-1.0%	?
OCCN(C=NC1=NN(c2cccc(C(F)(F)F)c2)CC1)CCO	25.1µM*	-29.7%	42.6
N[C@H](Cc1cccc(-c2ccccc2CP(=O)(O)O)c1)C(=O)O	7.1%	-3.7%	.
Clc1ccc(CSc2ncn[nH]2)cc1	3.9%	-2.6%	-21.1
Cc1ccc(S(=O)(=O)N(C)C)cc1NC(=O)COC(=O)/C(=C/c1ccc(F)cc1)c1cccs1	.	5.6%	?
COc1ccc(OC)c(C2C3CN(C(C)C)CC=C3C(C#N)=C(N)C2(C#N)C#N)c1 (stereo unspecified)	13.5%	-14.2%	-8.5
O=[N+]([O-])c1ccc2nccn2c1	0.8%	1.2%	23.6
O=C1CCCCCC1C1(O)C(=O)Nc2ccc(Br)cc21 (stereo unspecified)	-2.5%	-1.4%	45.2
O=C1C(=O)c2ccc(-c3ccccc3)cc2-c2ccccc21	.	2.3%	-105.1*
O=C(Nc1ccccc1C(=O)NCc1ccco1)NC1CCCCC1	3.0%	5.1%	69.7
COc1ccc(NC(=O)N2CC(C)OC(C)C2)cc1OC (stereo unspecified)	3.1%	-3.8%	23.6
O=C(O)COCCN1CCN([C@@H](c2ccccc2)c2ccc(Cl)cc2)CC1	3.5%[25.6 µM]	-0.7%[25.6 µM]	.
Cc1cc(C)c(NC(=O)C(C)c2cccc(C(=O)c3ccccc3)c2)c(C)c1 (stereo unspecified)	-4.1%	9.1%	11.7
O=C(/C=C/c1ccccc1Cl)N(Cc1ccccc1)C1CCS(=O)(=O)C1 (stereo unspecified)	.	-0.9%	-20.7
Cc1cc(=O)oc2cc(OCC(=O)Nc3nnc(C(C)C)s3)ccc12	-19.6%	-4.4%	?
COc1cccc(Cn2c(=O)c(-c3cccs3)nc3cnc(OCc4ccccc4)nc32)c1	-6.3%	.	.
CCOC(=O)c1[nH]c(C)c(C(=O)OCC(=O)N2CCc3ccccc32)c1C	-4.8%	-1.1%	3.8
COCCN1Cc2cccc(C(=O)Nc3cc(C)cc(C)c3)c2C1=O	4.4%	-2.7%	-85.0*
O=C(O)CCCC[C@H]1CCSS1	4.9%	-5.9%	.
Cc1cc(C(=O)Nc2nnc(-c3ccccc3)s2)no1	5.9%	0.3%	-98.4*
COc1ccc(NC(=O)N2CCc3nc(-c4ccc(OC)cc4C)c4c(c3C2)CO[C@@H](c2ccccc2)C4)cc1	.	-2.0%[11.4 µM]	.
CCCCCCn1c(SCCC)nc2c1c(=O)[nH]c(=O)n2C	-6.8%	0.7%	-85.7*
COc1cccc(C(C(=O)NC2CCCCC2)N(C(=O)c2ccco2)c2ccc(-n3cnnn3)c(C)c2)c1 (stereo unspecified)	.	-4.3%	-100.0*
O=C(CSc1nc(-c2ccccc2)c(-c2ccccc2)[nH]1)NCCN1C(=O)CSC1=O	-11.6%	-6.2%	2.2
Cc1cccc2sc(NC(=O)C3CCCO3)nc12 (stereo unspecified)	.	-2.1%	-100.0*
SMILES	15-hLO-2 inh	12-hLO inh	PNC assembly inh
C=C1c2cccc(OC)c2O[C@H](C(=O)OCC)[C@@H]1CCC(C)C	0.0%[0.0915 µM]	0.1%[0.00818 µM]	.
Cc1ccc(NC(=O)c2cccc(S(=O)(=O)N(C)c3ccccc3)c2)cc1S(=O)(=O)N1CCOCC1	.	5.9%	-18.3
CC(C)n1c(-c2cccnc2)nc2cnccc21	.	1.6%	-100.0*
OC/C(Br)=C(\Br)CO	-3.3%	-0.6%	.
Cc1cc(C)nc(-n2nc(C)c(C3(O)C(=O)Nc4ccccc43)c2N)n1 (stereo unspecified)	22.6%	1.3%	1.7
COc1ccc(-c2csc(NC(=O)COc3ccc(N(C)S(=O)(=O)c4ccc(C)cc4)cc3)n2)cc1	.	-0.9%	-13.4
CC1(C)Cc2ccccc2-c2nnc(SCc3ccccc3)n21	.	7.1%	-7.4
O=C(Nc1cc(Cl)ccc1O)c1cc2n(n1)C(C(F)(F)F)CC(c1ccc3c(c1)OCO3)N2 (stereo unspecified)	-28.3%	-0.6%	-84.2*
O=C(CCCC(=O)N(CC(=O)NC1CCCCC1)Cc1ccccc1)Nc1ccccn1	1.1%	0.9%	-14.7
N#CC(=C1CCCC1)c1nc(-c2ccccc2)cs1	-23.1%	-16.2%	73.8
COc1ccc(/C=C(\C#N)C(=O)NC2CCS(=O)(=O)C2)cc1OC (stereo unspecified)	.	1.3%	-119.3*
